Assay [1] is described as follows: Quantitative High-Throughput drug screen in 47 multiple myeloma cell lines against the NCATS MIPE library collection: PE2_PLB cell viability assay (AID 1919869). Note: nearly all actives have a fitted effect of over 35% in size. Note: potency is the fitted concentration of half-maximal effect. Put shortly: (§1)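 MIPE 4.0 approved/investigational drugs; 500 cells/well; 48 h 37 °C humidified 5% CO2; CTG luminescence readout; DMSO = 100%, media = 0% viability.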
Assay [2] in a line: Quantitative High-Throughput drug screen in 47 multiple myeloma cell lines against the NCATS MIPE library collection: PCM6_Riken cell viability assay (AID 1919870). Note: nearly all actives have a fitted effect of over 30% in size. Note: potency is the fitted concentration of half-maximal effect. Put shortly: as §1
Assay [3] can be described thus: Quantitative High-Throughput drug screen in 47 multiple myeloma cell lines against the NCATS MIPE library collection: RPMI8226_ATCC cell viability assay (AID 1919871). Note: nearly all actives have a fitted effect of over 30% in size. Note: potency is the fitted concentration of half-maximal effect. Put shortly:
as §1

Assay [4] can be described thus: Quantitative High-Throughput drug screen in 47 multiple myeloma cell lines against the NCATS MIPE library collection: OPM2_DSMZ cell viability assay (AID 1919872). Note: nearly all actives have a fitted effect of over 30% in size. Note: potency is the fitted concentration of half-maximal effect. Put shortly:
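qHTS of the MIPE 4.0 collection: 500 myeloma cells/well, 48 h drug exposure at 37C in 5% CO2, then CellTiter-Glo for 5 min at room temperature before luminescence reading.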

Assay [5] can be described thus: Quantitative High-Throughput drug screen in 47 multiple myeloma cell lines against the NCATS MIPE library collection: KMS11_JCRBsus cell viability assay (AID 1919873). Note: nearly all actives have a fitted effect of over 50% in size. Note: potency is the fitted concentration of half-maximal effect. In short, it runs like this:
as §1

A short description of assay [6]: Quantitative High-Throughput drug screen in 47 multiple myeloma cell lines against the NCATS MIPE library collection: KMS28BM_JCRB cell viability assay (AID 1919874). Note: nearly all actives have a fitted effect of over 35% in size. Note: potency is the fitted concentration of half-maximal effect. In short, it runs like this:
as §1

Assay [7] deals with Cytochrome P450 3A4 (Homo sapiens) (UniProt P08684). Nature of the assay: qHTS for inhibitors of CYP3A4 against the NCATS DSHEA and TCM libraries (AID 1919971).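 Note: inhibition lowers luminescence from luciferin made by CYP3A4.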 Put shortly: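 Luminescent P450-Glo format: compounds preincubated 15 min with enzyme and luciferin substrate, reaction run 30-45 min after NADPH regeneration solution. Intraplate controls: ketoconazole for CYP3A4 and CYP2C19, sulfaphenazole for CYP2C9.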
On the technique in general: In qHTS, concentration-response curves come from the screen itself.

Assay [8] has as its target Cytochrome P450 2D6 (Homo sapiens) (UniProt P10635). Nature of the assay: qHTS for inhibitors of CYP2D6 against the NCATS DSHEA and TCM libraries (AID 1919972). In short, it runs like this: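 Luminescent P450-Glo read-out of CYP2D6 turnover of a luciferin substrate after NADPH-driven reaction of 30-45 min at room temperature. Compounds were first preincubated 15 min with enzyme at titrated concentrations; quinidine was the intraplate control.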

Potency and outcome data for 17 compounds are collected here from PubChem BioAssay (NCATS).

Results filed as inconclusive are left out. Activity calls are given as the source filed them. Calls come from the whole dose curve; as a rule, active = well fitted curve in the direction sought with a large enough effect; inconclusive = small, poorly fitted or top-dose-only effect, or another doubt; inactive = no such curve, though single readings can be large; an effect the other way counts as inactive or inconclusive.

Cytochrome P450 3A4 (Homo sapiens), sequence (P08684 whole entry, looked up): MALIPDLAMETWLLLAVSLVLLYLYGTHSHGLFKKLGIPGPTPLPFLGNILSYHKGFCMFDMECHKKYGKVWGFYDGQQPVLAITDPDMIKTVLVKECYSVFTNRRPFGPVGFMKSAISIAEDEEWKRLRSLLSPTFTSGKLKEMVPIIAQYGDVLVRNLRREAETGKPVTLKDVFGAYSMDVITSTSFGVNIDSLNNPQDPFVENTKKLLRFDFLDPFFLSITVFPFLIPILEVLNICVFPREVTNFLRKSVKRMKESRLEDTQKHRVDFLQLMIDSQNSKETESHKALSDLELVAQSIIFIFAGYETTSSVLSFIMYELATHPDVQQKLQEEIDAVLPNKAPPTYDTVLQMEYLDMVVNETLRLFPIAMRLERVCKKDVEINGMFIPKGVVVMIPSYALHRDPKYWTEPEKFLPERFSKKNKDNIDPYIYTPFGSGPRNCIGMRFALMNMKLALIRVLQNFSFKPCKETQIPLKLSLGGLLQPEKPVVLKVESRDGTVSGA
Cytochrome P450 2D6 (Homo sapiens), sequence (P10635 whole entry, looked up): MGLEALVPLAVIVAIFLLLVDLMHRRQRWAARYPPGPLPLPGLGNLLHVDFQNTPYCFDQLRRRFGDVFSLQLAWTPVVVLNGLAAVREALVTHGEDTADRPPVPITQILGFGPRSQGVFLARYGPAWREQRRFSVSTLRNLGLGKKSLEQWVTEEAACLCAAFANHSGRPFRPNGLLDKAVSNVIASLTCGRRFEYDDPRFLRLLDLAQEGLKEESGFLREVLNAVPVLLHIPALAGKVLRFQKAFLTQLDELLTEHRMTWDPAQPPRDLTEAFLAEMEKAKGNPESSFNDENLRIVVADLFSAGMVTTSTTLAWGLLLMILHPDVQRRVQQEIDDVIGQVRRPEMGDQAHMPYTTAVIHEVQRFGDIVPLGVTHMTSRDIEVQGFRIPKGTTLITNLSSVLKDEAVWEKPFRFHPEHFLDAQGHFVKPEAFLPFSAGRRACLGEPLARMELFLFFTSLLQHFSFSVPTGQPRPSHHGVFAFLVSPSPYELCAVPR

As for `C[C@]12C=CC(=O)C=C1CC[C@@H]1[C@@H]2[C@@H](O)C[C@@]2(C)[C@@H]1CC[C@]2(O)C(=O)CO`, the Potency result in assay [1], in assay [2], in assay [4] and in assay [6] was “inactive” throughout. Also, the results for the Potency in assay [3] and in assay [5] were 0.187 µM (active) and 0.0935 µM (active), respectively.
Take `CC[C@H]1OC(=O)[C@H](C)[C@@H](O[C@H]2C[C@@](C)(OC)[C@@H](O)[C@H](C)O2)[C@H](C)[C@@H](O[C@@H]2O[C@H](C)C[C@H](N(C)C)[C@H]2O)[C@](C)(O)C[C@H](C)C(=NOCOCCOC)[C@H](C)[C@@H](O)[C@]1(C)O`: the Potency entry in assay [1], in assay [2] and in assay [4] was “inactive” throughout. The Potency in assay [3] was 4.69 µM (active).
On to `O=c1[nH]c(=O)n([C@H]2C[C@@H](O)[C@@H](CO)O2)cc1C(F)(F)F`, for which the values for the Potency in assay [1], in assay [3] and in assay [5] were 10.5 µM (active), 3.72 µM (active) and 6.62 µM (active), respectively. For the same compound, in assay [4], the Potency result was “inactive”.
For the compound `CCC[C@H](Nc1nc(-c2ccc(NC(=O)NCC)c(OC)c2)ncc1C)c1cccnc1`, the Potency is 0.001 µM (active) in assay [1], 0.0264 µM (active) in assay [3], 0.0083 µM (active) in assay [4] and 0.0012 µM (active) in assay [5].
Turning to `CCCCCCOC(=O)N=C(N)c1ccc(NCc2nc3cc(C(=O)N(CCC(=O)OCC)c4ccccn4)ccc3n2C)cc1`, the Potency was 13.2 µM (active) in assay [1]; 20.9 µM (active) in assay [2]; 18.7 µM (active) in assay [3]; 18.7 µM (active) in assay [5]; 23.5 µM (active) in assay [6].
Consider `O=C(Nc1cccc(C(F)(F)F)c1)Nc1cc(S(=O)(=O)NC2CC2)ccc1-c1ccsc1`, for which the Potency in assay [1] was 26.4 µM (active); in assay [3] it was 13.2 µM (active); in assay [4], 3.72 µM (active); in assay [5] it was 16.6 µM (active); in assay [6], 20.9 µM (active).
Turning to `COc1ccc(-c2nc3ccc(C4=NNC(=O)CC4C)cc3[nH]2)cc1` (centres undefined), the Potency entry in assay [1], in assay [2], in assay [3], in assay [4], in assay [5] and in assay [6] was “inactive” in each case.
Turning to `CC(C)c1onc(-c2c(Cl)cccc2Cl)c1COc1ccc(C=Cc2cccc(C(=O)O)c2)c(Cl)c1`, the Potency result in assay [1], in assay [3], in assay [4], in assay [5] and in assay [6] was “inactive” in each case.
As for `CC(C)(CO)[C@@H](O)C(=O)NCCC(=O)O`, the Potency entry in assay [1], in assay [3], in assay [4], in assay [5] and in assay [6] was “inactive” throughout. Further, the outcome in assay [7] and in assay [8] was inactive.
With `NC(=O)c1ncn([C@@H]2O[C@H](CO)[C@@H](O)[C@@H]2O)n1`, the Potency entry in assay [1], in assay [2], in assay [3], in assay [4] and in assay [5] was “inactive” each time.
In the case of `CC(C)(OCc1nn(Cc2ccccc2)c2ccccc12)C(=O)O`, the Potency entry in assay [1], in assay [2], in assay [3], in assay [4], in assay [5] and in assay [6] was “inactive” each time.
Turning to `N#Cc1ccc(Oc2ccc3c(c2)COB3O)cc1`, in assay [1], the Potency is 20.9 µM (active). Besides, the Potency result in assay [3], in assay [4] and in assay [6] was “inactive” each time.
Regarding `CCOC(=O)[C@H]1O[C@H]1C(=O)N[C@@H](CC(C)C)C(=O)NCCC(C)C`, the Potency entry in assay [1], in assay [4], in assay [5] and in assay [6] was “inactive” each time. Besides, the Potency in assay [2] is 5.9 µM (active).
On to `O=C(Nc1cccc(Cl)c1)Nc1ncc(CCNc2ncnc3ccsc23)s1`, for which the Potency in assay [1] is 4.18 µM (active); in assay [2], 5.26 µM (active); in assay [3] it was 5.9 µM (active); in assay [5], 11.8 µM (active).
For `O=C(O)C1=CC(O)C(O)[C@H](O)C1` (some centres undefined), the Potency result in assay [1], in assay [3], in assay [4] and in assay [5] was “inactive” each time.
For the compound `Cc1nc(C(=O)NCC(=O)O)c(O)c2ccc(Oc3ccccc3)cc12`, the Potency result in assay [1], in assay [3], in assay [4], in assay [5] and in assay [6] was “inactive” throughout.
In the case of `CC(C)[C@H](O)C(=O)N[C@@H](C)C(=O)N[C@@H]1C(=O)N(C)CCc2ccccc21`, the Potency entry in assay [1], in assay [3] and in assay [4] was “inactive” in each case. Further, the Potency is 26.4 µM (active) in assay [2] and 0.332 µM (active) in assay [5].
